Source: PubChem BioAssay AID1159580 (chemical genetic matrix, 2015)
Several values for one entry are separate records, joined by “and”; a condition that tells them apart may be missing. Equal entries are not always repeated. Out of some 5,500 compounds screened, about 2,000 (36%) were called active. Another 18% or so got no clear call; they are omitted. Rule as the data show it: active = normalized growth mostly below about 0.91 (no sharp cut-off); inconclusive = no clear call, values can overlap the other calls; inactive = mostly above about 0.92. The list shows a part of the results.

Assay: chemical genetic growth profiling, strain panel (AID 1159580);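 also: tested at 20 µM; growth read once vehicle control cultures reached saturation at 30 °C; 1 = growth at the plate median or of vehicle wells; lower values mean less growth of the strain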
Details: growth OD

Measured: normalized growth

O=C(O)CC[N+](=O)[O-]
inactive: S. cerevisiae deletion strains, locus YJR075W, strain HOC1, stronger effect = lower value 0.987 | S. cerevisiae deletion strains, locus YKL009W, strain mrt4, stronger effect = lower value 0.971 | S. cerevisiae deletion strains, locus YKL068W, stronger effect = lower value 0.978 | S. cerevisiae deletion strains, locus YKL085W, strain MDH1 (second series), stronger effect = lower value 1.01 | S. cerevisiae deletion strains, locus YKL085W, strain MDH1, stronger effect = lower value 1.01 | S. cerevisiae deletion strains, locus YKL160W, strain elf1, stronger effect = lower value 1 | S. cerevisiae deletion strains, locus YKL190W, strain CNB1, stronger effect = lower value 0.986 | S. cerevisiae deletion strains, locus YKR001C, strain vps1, stronger effect = lower value 0.982 | S. cerevisiae deletion strains, locus YKR026C, strain gcn3, stronger effect = lower value 1 | S. cerevisiae deletion strains, locus YKR091W, strain srl3, stronger effect = lower value 0.993 | S. cerevisiae deletion strains, locus YLL001W, strain dnm1, stronger effect = lower value 0.981 | S. cerevisiae deletion strains, locus YLL026W, stronger effect = lower value 1.01 | S. cerevisiae deletion strains, locus YLL041C, strain sdh2, stronger effect = lower value 1 | S. cerevisiae deletion strains, locus YLR027C, strain aat2, stronger effect = lower value 1.01 | S. cerevisiae deletion strains, locus YLR039C, strain RIC1, stronger effect = lower value 0.903 | S. cerevisiae deletion strains, locus YLR058C, strain SHM2, stronger effect = lower value 0.991 | S. cerevisiae deletion strains, locus YLR102C, strain apc9, stronger effect = lower value 0.979 | S. cerevisiae deletion strains, locus YLR113W, strain HOG1, stronger effect = lower value 1.02 | S. cerevisiae deletion strains, locus YLR221C, strain rsa3, stronger effect = lower value 1.03 | S. cerevisiae deletion strains, locus YLR258W, strain gsy2, stronger effect = lower value 1.03 | S. cerevisiae deletion strains, locus YLR262C, strain YPT6 (second series), stronger effect = lower value 0.989 | S. cerevisiae deletion strains, locus YLR262C, strain YPT6, stronger effect = lower value 0.908 | S. cerevisiae deletion strains, locus YLR268W, strain sec22, stronger effect = lower value 0.988 | S. cerevisiae deletion strains, locus YLR320W, strain mms22, stronger effect = lower value 1.03 | S. cerevisiae deletion strains, locus YLR330W, strain CHS5, stronger effect = lower value 0.982 | S. cerevisiae deletion strains, locus YLR342W, strain FKS1 (second series), stronger effect = lower value 0.998 | S. cerevisiae deletion strains, locus YLR342W, strain FKS1, stronger effect = lower value 1.01 | S. cerevisiae deletion strains, locus YLR357W, strain rsc2, stronger effect = lower value 0.993 | S. cerevisiae deletion strains, locus YLR370C, strain arc18, stronger effect = lower value 1 | S. cerevisiae deletion strains, locus YLR371W, strain rom2, stronger effect = lower value 0.969 | S. cerevisiae deletion strains, locus YLR384C, strain iki3, stronger effect = lower value 0.988 | S. cerevisiae deletion strains, locus YLR418C, strain cdc73, stronger effect = lower value 1 | S. cerevisiae deletion strains, locus YML016C, strain PPZ1, stronger effect = lower value 0.993 | S. cerevisiae deletion strains, locus YML032C, strain rad52, stronger effect = lower value 0.973 | S. cerevisiae deletion strains, locus YML120C, strain ndi1, stronger effect = lower value 0.999 | S. cerevisiae deletion strains, locus YML124C, strain tub3, stronger effect = lower value 0.98 | S. cerevisiae deletion strains, locus YMR058W, strain fet3, stronger effect = lower value 1.03 | S. cerevisiae deletion strains, locus YMR078C, strain ctf18, stronger effect = lower value 0.976 | S. cerevisiae deletion strains, locus YMR125W, strain sto1, stronger effect = lower value 0.988 | S. cerevisiae deletion strains, locus YMR129W, stronger effect = lower value 0.996 | S. cerevisiae deletion strains, locus YMR205C, strain PFK2, stronger effect = lower value 0.983 | S. cerevisiae deletion strains, locus YMR223W, strain ubp8, stronger effect = lower value 0.977 | S. cerevisiae deletion strains, locus YMR231W, strain pep5, stronger effect = lower value 0.986 | S. cerevisiae deletion strains, locus YMR263W, strain SAP30, stronger effect = lower value 0.985 and 1 | S. cerevisiae deletion strains, locus YMR307W, strain GAS1, stronger effect = lower value 0.924 | S. cerevisiae deletion strains, locus YNL067W, strain RPL9B, stronger effect = lower value 0.991 | S. cerevisiae deletion strains, locus YNL071W, strain lat1, stronger effect = lower value 1.01 | S. cerevisiae deletion strains, locus YNL128W, strain TEP1, stronger effect = lower value 0.981 | S. cerevisiae deletion strains, locus YNL153C, strain GIM3, stronger effect = lower value 0.994 | S. cerevisiae deletion strains, locus YNL175C, strain NOP13, stronger effect = lower value 0.992 | S. cerevisiae deletion strains, locus YNL183C, strain NPR1, stronger effect = lower value 0.953 | S. cerevisiae deletion strains, locus YNL197C, strain WHI3, stronger effect = lower value 1.01 | S. cerevisiae deletion strains, locus YNL209W, strain ssb2, stronger effect = lower value 1.01 | S. cerevisiae deletion strains, locus YNL224C, strain SQS1, stronger effect = lower value 0.992 | S. cerevisiae deletion strains, locus YNL233W, strain BNI4, stronger effect = lower value 1 | S. cerevisiae deletion strains, locus YNL248C, strain rpa49, stronger effect = lower value 0.996 | S. cerevisiae deletion strains, locus YNL250W, strain rad50, stronger effect = lower value 0.978 | S. cerevisiae deletion strains, locus YNL271C, strain bni1, stronger effect = lower value 0.974 | S. cerevisiae deletion strains, locus YNL298W, strain CLA4, stronger effect = lower value 0.98 | S. cerevisiae deletion strains, locus YNL307C, strain MCK1, stronger effect = lower value 0.982 | S. cerevisiae deletion strains, locus YNL322C, strain KRE1 (second series), stronger effect = lower value 0.989 | S. cerevisiae deletion strains, locus YNL322C, strain KRE1, stronger effect = lower value 0.987 and 1.01 | S. cerevisiae deletion strains, locus YNR049C, strain mso1, stronger effect = lower value 1 | S. cerevisiae deletion strains, locus YNR052C, strain pop2, stronger effect = lower value 0.979 | S. cerevisiae deletion strains, locus YOL006C, strain TOP1, stronger effect = lower value 1.01 | S. cerevisiae deletion strains, locus YOL012C, strain htz1 0.756 | S. cerevisiae deletion strains, locus YOL147C, strain pex11, stronger effect = lower value 0.985 | S. cerevisiae deletion strains, locus YOR001W, strain rrp6, stronger effect = lower value 1.03 | S. cerevisiae deletion strains, locus YOR061W, strain CKA2, stronger effect = lower value 0.992 | S. cerevisiae deletion strains, locus YOR069W, strain VPS5, stronger effect = lower value 0.99 | S. cerevisiae deletion strains, locus YOR070C, strain gyp1, stronger effect = lower value 0.999 | S. cerevisiae deletion strains, locus YOR080W, strain dia2, stronger effect = lower value 1 | S. cerevisiae deletion strains, locus YOR083W, strain WHI5 (second series), stronger effect = lower value 0.995 | S. cerevisiae deletion strains, locus YOR083W, strain WHI5, stronger effect = lower value 0.999 | S. cerevisiae deletion strains, locus YOR106W, strain vam3, stronger effect = lower value 0.99 | S. cerevisiae deletion strains, locus YOR136W, strain idh2, stronger effect = lower value 0.986 | S. cerevisiae deletion strains, locus YOR144C, strain elg1, stronger effect = lower value 0.97 | S. cerevisiae deletion strains, locus YOR184W, strain ser1, stronger effect = lower value 0.968 | S. cerevisiae deletion strains, locus YOR231W, strain MKK1, stronger effect = lower value 0.971 | S. cerevisiae deletion strains, locus YOR265W, strain rbl2, stronger effect = lower value 0.997 | S. cerevisiae deletion strains, locus YOR270C, strain vph1, stronger effect = lower value 1.04 | S. cerevisiae deletion strains, locus YOR290C, strain snf2, stronger effect = lower value 0.982 | S. cerevisiae deletion strains, locus YOR316C, strain cot1, stronger effect = lower value 0.989 | S. cerevisiae deletion strains, locus YPL051W, strain arl3, stronger effect = lower value 1.03 | S. cerevisiae deletion strains, locus YPL055C, strain LGE1, stronger effect = lower value 0.972 and 1.02 | S. cerevisiae deletion strains, locus YPL078C, strain atp4, stronger effect = lower value 0.981 | S. cerevisiae deletion strains, locus YPL106C, strain sse1, stronger effect = lower value 1.04 | S. cerevisiae deletion strains, locus YPL240C, strain hsp82, stronger effect = lower value 1.01 | S. cerevisiae deletion strains, locus YPL241C, strain CIN2, stronger effect = lower value 0.941 | S. cerevisiae deletion strains, locus YPL256C, strain CLN2, stronger effect = lower value 0.991 | S. cerevisiae deletion strains, locus YPR119W, strain clb2, stronger effect = lower value 0.993 | S. cerevisiae deletion strains, locus YPR141C, strain kar3, stronger effect = lower value 0.979 | S. cerevisiae deletion strains, locus YPR163C, strain tif3, stronger effect = lower value 0.986 | S. cerevisiae deletion strains, locus YPR167C, strain met16, stronger effect = lower value 0.996 | S. cerevisiae deletion strains, strain wtn01, stronger effect = lower value 1.01 | S. cerevisiae strains, strain wild type, stronger effect = lower value 0.999
